Screening data from PubChem BioAssay.
A488 fluor = qHTS Assay for Spectroscopic Profiling in A488 Spectral Region | compound autofluorescence, A488 spectral region, dye equivalency; Compound Type: qHTS ECL - MLSMR | max dye equivalency, M | 59,000 tested, 0.1% active | AID 591, 2007
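Intrinsic compound fluorescence is measured in 100 mM Tris buffer at pH 8.0 following 15 min incubation at room temperature. Intensities at 480 nm excitation/540 nm emission are calibrated to an on-plate A488 concentration series, giving dye-equivalent concentrations.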
A647 autofl = qHTS Assay for Spectroscopic Profiling in A647 Spectral Region | Compound fluorescence, A647 channel (570/671 nm), Tris buffer | max dye-equivalent concentration, M | 59,000 tested, under 10 active;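 further: values scaled relative to a standard on each plate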
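Tris 100 mM pH 8.0; cpd + A647 stds pin-transferred; 15 min RT; CCD imager, ex 570/em 671. Output = A647-equivalent conc. per cpd conc.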
Fluorescein fluor = qHTS Assay for Spectroscopic Profiling in Fluorescein Spectral Region. Compound autofluorescence, 480/540 nm, fluorescein-equivalent; hits give high values. max fluorescein-equivalent concentration, M. 59,000 tested, 0.91% active. AID 593, 2007; in the data active means max fluorescein-equivalent concentration above about 10 nM; inconclusive means between about 1.1 nM and that limit
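Compounds (23 nL) in 100 mM Tris pH 8.0, 15 min at room temperature, then fluorescence read at 480 nm excitation/540 nm emission. Signal converted to fluorescein-equivalent concentration from an on-plate fluorescein standard curve.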
Resorufin fluor = qHTS Assay for Spectroscopic Profiling in Resorufin Spectral Region; 59,000 tested, 0.04% active; AID 588, 2007; max dye-equivalent concentration, M; Compound fluorescence, resorufin region 547/598 nm, buffer; hits give high values
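Intrinsic fluorescence profiled in the resorufin window (ex 547 nm, em 598 nm) after 15 min at room temperature in pH 8.0 Tris buffer (100 mM); responses normalized against a six-point resorufin standard series as dye-equivalent concentration.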
Rhodamine autofl = qHTS Assay for Spectroscopic Profiling in Rhodamine Spectral Region | 59,000 tested, 0.05% active | Rhodamine-region fluorescence, 547/598 nm, Tris buffer; hits give high values | max dye-equivalent concentration, M; in the data active means max dye-equivalent concentration above about 11 nM; inconclusive means between about 1.1 nM and that limit
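qHTS spectral profiling of compounds without any target or enzyme present, in pH 8.0 Tris buffer; plates were read after a 15-minute room-temperature incubation using the rhodamine-region filter set.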
TexasRed autofl = qHTS Assay for Spectroscopic Profiling in Texas Red Spectral Region | max dye-equivalent concentration, M | 59,000 tested, 0.06% active | Compound fluorescence, Texas Red channel, 547/618 nm; hits give high values | AID 587, 2007; in the data active means max dye-equivalent concentration above about 10 nM; inconclusive means between about 1.1 nM and that limit
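Compound titrations in 100 mM Tris pH 8.0 were incubated 15 min at room temperature and read at 547 nm excitation / 618 nm emission. Texas Red six-point standard curve on each plate converted fluorescence to dye-equivalent concentration.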
* = called active by the depositor. Compounds with a hit are over-represented: about 0.95% of the library has one in this group of screens. Unless noted, how the calls were made is not given here.

Cc1oc(C)c2c(=O)ccc3c(c12)OC(N)=C(C#N)C3c1ccccc1Cl (configuration not stated) was read as A488 fluor inactive, A647 autofl 1e-09, Fluorescein fluor 1.5e-08M*, Resorufin fluor inactive, Rhodamine autofl inactive and TexasRed autofl inactive.
Cc1ccccc1-n1c(=O)cc(N2CCC3(CC2)OCCO3)[nH]c1=O was read as A488 fluor inactive, A647 autofl 2.1e-09, Fluorescein fluor inactive, Resorufin fluor inactive, Rhodamine autofl inactive and TexasRed autofl inactive.
For CC(C)[C@@H]1O[C@H](/C=C\c2ccccc2)OCC1(C)C the results were A488 fluor inactive, A647 autofl 3.4e-08, Fluorescein fluor inconclusive, Resorufin fluor inactive, Rhodamine autofl inactive and TexasRed autofl inactive.
For CCOC(=O)[C@H](CCc1ccccc1)N[C@@H](C)C(=O)N1[C@H](C(=O)O)C[C@H]2CCC[C@@H]21 the results were A488 fluor inactive, A647 autofl 2.6e-08, Fluorescein fluor 1e-08M*, Resorufin fluor inactive, Rhodamine autofl inactive and TexasRed autofl inactive.
CCOc1cccc(C2C(C(=O)c3ccc(C)o3)=C(O)C(=O)N2c2nccs2)c1 (configuration not stated) was read as A488 fluor inconclusive, A647 autofl 1e-09, Fluorescein fluor 4.3e-08M*, Resorufin fluor inactive, Rhodamine autofl inactive and TexasRed autofl inactive.
For CC1CN(c2nc3ccccc3nc2C(C#N)C(=O)NCc2ccc3c(c2)OCO3)CC(C)O1 (configuration not stated) the results were A488 fluor inconclusive, A647 autofl 1e-09, Fluorescein fluor 1.1e-07M*, Resorufin fluor inactive, Rhodamine autofl inactive and TexasRed autofl inactive.
`CC(C)OCCCn1c(=NC(=O)c2ccncc2)c(C#N)cc2c(=O)n3ccccc3nc21` gave A488 fluor inactive, A647 autofl 1e-09, Fluorescein fluor 1.9e-08M*, Resorufin fluor inactive, Rhodamine autofl inactive and TexasRed autofl inactive.
COc1cc(C(=O)O[C@@H]2CC(C)=CC[C@@]3(C)CC[C@](O)(C(C)C)[C@H]23)ccc1O was read as A488 fluor inactive, A647 autofl 1e-09, Fluorescein fluor inactive, Resorufin fluor inactive, Rhodamine autofl inactive and TexasRed autofl inactive.
Screening COc1ccc(NC(=O)[C@@H]2[C@@H]3C(=O)N(C4CCCCC4)C(=O)[C@@H]3C3c4ccccc4C=CN32)cc1 (some centres not stated) returned A488 fluor inactive, A647 autofl 1.8e-09, Fluorescein fluor inconclusive, Resorufin fluor inactive, Rhodamine autofl inactive and TexasRed autofl inactive.
CC(C)c1ccc2c(c1)CC[C@@H]1[C@@](C)(CN)CCC[C@@]21C was read as A488 fluor inactive, A647 autofl 1e-09, Fluorescein fluor 1.2e-08M*, Resorufin fluor inactive, Rhodamine autofl inactive and TexasRed autofl inactive.
CC(=O)[C@@H]1[C@@H]2C(=O)N(c3ccc(F)c(Cl)c3)C(=O)[C@@H]2C2c3ccccc3C=CN21 (some centres not stated) was read as A488 fluor inconclusive, A647 autofl 3.5e-08, Fluorescein fluor 3.3e-08M*, Resorufin fluor inconclusive, Rhodamine autofl inconclusive and TexasRed autofl inconclusive.
`CC(=O)c1c[nH]c2ccc(C)cc2c1=O` gave A488 fluor inactive, A647 autofl 5.5e-09, Fluorescein fluor inconclusive, Resorufin fluor inactive, Rhodamine autofl inactive and TexasRed autofl inactive.
`COc1ccc(S(=O)(=O)C(C#N)c2nc3ccccc3nc2N2CCCCC2)cc1` (configuration not stated) gave A488 fluor inactive, A647 autofl 5.4e-09, Fluorescein fluor inconclusive, Resorufin fluor inactive, Rhodamine autofl inactive and TexasRed autofl inactive.
`CC(=O)[C@]1(O)CC[C@@H]2[C@H]3C[C@@H](C)C4=CC(=O)CC[C@@]4(C)[C@H]3[C@@H](O)C[C@]21C` gave A488 fluor inactive, A647 autofl 1e-09, Fluorescein fluor inactive, Resorufin fluor inactive, Rhodamine autofl inactive and TexasRed autofl inconclusive.
`N#C[C@@H]1[C@@H]2C(=O)N(c3ccc4c(c3)OCCO4)C(=O)[C@@H]2C2c3ccccc3C=CN21` (some centres not stated) gave A488 fluor inactive, A647 autofl 3.9e-08, Fluorescein fluor 1.3e-08M*, Resorufin fluor inconclusive, Rhodamine autofl inconclusive and TexasRed autofl inconclusive.
`COCCNC(=O)c1cc2c(=O)n3cccc(C)c3nc2n(Cc2ccncc2)c1=N` gave A488 fluor inactive, A647 autofl 1.6e-08, Fluorescein fluor inactive, Resorufin fluor inactive, Rhodamine autofl inactive and TexasRed autofl inactive.
COc1ccc(CNC(=O)C(C#N)c2nc3ccccc3nc2N2CCCC2)cc1 (configuration not stated) was read as A488 fluor 2.1e-08M*, A647 autofl 1e-09, Fluorescein fluor 3.5e-07M*, Resorufin fluor inactive, Rhodamine autofl inactive and TexasRed autofl inactive.
CO[C@@H]1/C=C\O[C@]2(C)Oc3c(C)c(O)c4c(O)c(c(/C=N\N5CCN(C)CC5)c(O)c4c3C2=O)NC(=O)/C(C)=C\C=C/[C@H](C)[C@H](O)[C@H](C)[C@H](O)[C@H](C)[C@H](OC(C)=O)[C@@H]1C was read as A488 fluor inactive, A647 autofl 1e-09, Fluorescein fluor inactive, Resorufin fluor inactive, Rhodamine autofl inactive and TexasRed autofl inactive.
`COc1ccc(C(=O)N2CCC3(CCN(C(=O)Nc4cccc(C#N)c4)CC3)CC2)cc1` gave A488 fluor inactive, A647 autofl 2.9e-09, Fluorescein fluor inactive, Resorufin fluor inactive, Rhodamine autofl inactive and TexasRed autofl inactive.
`COc1cc(N2C(=O)NC3CC2(C)Oc2ccccc23)cc(OC)c1OC` (configuration not stated) gave A488 fluor inactive, A647 autofl 4.2e-08, Fluorescein fluor inactive, Resorufin fluor inactive, Rhodamine autofl inactive and TexasRed autofl inactive.
Screening COC(=O)c1ccc(C2/C(=C(/O)c3ccc(OC)cc3)C(=O)C(=O)N2c2cc(C)on2)cc1 (configuration not stated) returned A488 fluor inactive, A647 autofl 2.7e-09, Fluorescein fluor 1e-08M*, Resorufin fluor inactive, Rhodamine autofl inactive and TexasRed autofl inactive.
Screening CCN1CCc2c(sc3c2c(NCc2ccco2)nc2nnnn23)C1 returned A488 fluor inactive, A647 autofl 1e-09, Fluorescein fluor 1.3e-08M*, Resorufin fluor inactive, Rhodamine autofl inactive and TexasRed autofl inactive.
